# Experimental data reported in paper PMC11006913.
# Columns and labels:
# Experiment in all cases: PBM; 200 nM protein, PBS
# Details in all cases: dsDNA, one strand shown
# HOXB4 [1] = target: HOXB4 (Homo sapiens, UniProt P17483 148-234)
# HOXB4 [2] = target: HOXB4 (Homo sapiens, UniProt P17483 148-234, V174I)
# ALX3 [3] = target: ALX3 (Homo sapiens, UniProt O95076 139-225, N203Q)
# HOXD13 [4] = target: HOXD13 (Homo sapiens, UniProt P35453 263-343, T313R)
# HOXD13 [5] = target: HOXD13 (Homo sapiens, UniProt P35453 263-343)
# ALX3 [6] = target: ALX3 (Homo sapiens, UniProt O95076 139-225)
# ALX3 [7] = target: ALX3 (Homo sapiens, UniProt O95076 139-225, L168Q)
# HOXD13 [8] = target: HOXD13 (Homo sapiens, UniProt P35453 263-343, T313A)
# ALX3 [9] = target: ALX3 (Homo sapiens, UniProt O95076 139-225, L168V)
# ALX3 [10] = target: ALX3 (Homo sapiens, UniProt O95076 139-225, N203S)
# Chain of ALX3 (Homo sapiens, UniProt O95076 139-225, N203S) (O95076 139-225 N203S): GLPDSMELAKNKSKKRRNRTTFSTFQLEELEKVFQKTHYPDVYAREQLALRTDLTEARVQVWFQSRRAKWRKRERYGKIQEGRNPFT
# Chain of HOXB4 (Homo sapiens, UniProt P17483 148-234, V174I) (P17483 148-234 V174I): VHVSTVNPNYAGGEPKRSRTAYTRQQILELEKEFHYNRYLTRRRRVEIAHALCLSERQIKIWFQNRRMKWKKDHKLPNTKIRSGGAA
# Chain of HOXB4 (Homo sapiens, UniProt P17483 148-234) (P17483 148-234): as the sequence (P17483 148-234 V174I) above, with I27V counted along it
# Chain of HOXD13 (Homo sapiens, UniProt P35453 263-343, T313A) (P35453 263-343 T313A): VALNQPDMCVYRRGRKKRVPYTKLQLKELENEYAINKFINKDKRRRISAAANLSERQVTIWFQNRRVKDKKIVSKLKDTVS
# Chain of HOXD13 (Homo sapiens, UniProt P35453 263-343, T313R) (P35453 263-343 T313R): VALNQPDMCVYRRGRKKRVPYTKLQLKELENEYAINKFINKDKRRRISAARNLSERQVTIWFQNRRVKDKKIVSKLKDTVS
# Chain of ALX3 (Homo sapiens, UniProt O95076 139-225, L168V) (O95076 139-225 L168V): as the sequence (O95076 139-225 N203S) above, with L30V, S65N counted along it
# Chain of ALX3 (Homo sapiens, UniProt O95076 139-225, L168Q) (O95076 139-225 L168Q): as the sequence (O95076 139-225 N203S) above, with L30Q, S65N counted along it
# Chain of ALX3 (Homo sapiens, UniProt O95076 139-225, N203Q) (O95076 139-225 N203Q): as the sequence (O95076 139-225 N203S) above, with S65Q counted along it
# Chain of ALX3 (Homo sapiens, UniProt O95076 139-225) (O95076 139-225): as the sequence (O95076 139-225 N203S) above, with S65N counted along it
# Chain of HOXD13 (Homo sapiens, UniProt P35453 263-343) (P35453 263-343): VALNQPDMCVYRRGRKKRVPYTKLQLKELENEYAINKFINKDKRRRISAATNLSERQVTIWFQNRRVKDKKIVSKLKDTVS
sequence,measurement,setting,value
CCTCACCG,binding signal,HOXB4 [1],"7.41 upbm affinity estimate (log intensity, higher = more binding, comparable within an allelic series)"
same,binding signal,HOXB4 [2],"7.32 upbm affinity estimate (log intensity, higher = more binding, comparable within an allelic series)"
CGTCGTTA,binding signal,HOXB4 [1],"10.9 upbm affinity estimate (log intensity, higher = more binding, comparable within an allelic series)"
same,binding signal,HOXB4 [2],"11 upbm affinity estimate (log intensity, higher = more binding, comparable within an allelic series)"
CTATTTGA,binding signal,HOXB4 [1],"9.99 upbm affinity estimate (log intensity, higher = more binding, comparable within an allelic series)"
same,binding signal,HOXB4 [2],"9.85 upbm affinity estimate (log intensity, higher = more binding, comparable within an allelic series)"
GCAATTTA,binding signal,HOXB4 [1],"11.5 upbm affinity estimate (log intensity, higher = more binding, comparable within an allelic series)"
same,binding signal,HOXB4 [2],"11.7 upbm affinity estimate (log intensity, higher = more binding, comparable within an allelic series)"
ATTAGTTG,binding signal,HOXB4 [1],"11.2 upbm affinity estimate (log intensity, higher = more binding, comparable within an allelic series)"
same,binding signal,HOXB4 [2],"11.5 upbm affinity estimate (log intensity, higher = more binding, comparable within an allelic series)"
CAGGACGC,binding signal,HOXB4 [1],"7.75 upbm affinity estimate (log intensity, higher = more binding, comparable within an allelic series)"
same,binding signal,HOXB4 [2],"7.46 upbm affinity estimate (log intensity, higher = more binding, comparable within an allelic series)"
CCGACGGA,binding signal,HOXB4 [1],"7.67 upbm affinity estimate (log intensity, higher = more binding, comparable within an allelic series)"
same,binding signal,HOXB4 [2],"7.56 upbm affinity estimate (log intensity, higher = more binding, comparable within an allelic series)"
AAATGTTA,binding signal,HOXB4 [1],"10.3 upbm affinity estimate (log intensity, higher = more binding, comparable within an allelic series)"
same,binding signal,HOXB4 [2],"10.4 upbm affinity estimate (log intensity, higher = more binding, comparable within an allelic series)"
AATAGCCA,binding signal,HOXB4 [1],"10.2 upbm affinity estimate (log intensity, higher = more binding, comparable within an allelic series)"
same,binding signal,HOXB4 [2],"10.3 upbm affinity estimate (log intensity, higher = more binding, comparable within an allelic series)"
CCGGTGAG,binding signal,HOXB4 [1],"7.55 upbm affinity estimate (log intensity, higher = more binding, comparable within an allelic series)"
same,binding signal,HOXB4 [2],"7.62 upbm affinity estimate (log intensity, higher = more binding, comparable within an allelic series)"
ATAAGCGC,binding signal,HOXB4 [1],"9.9 upbm affinity estimate (log intensity, higher = more binding, comparable within an allelic series)"
same,binding signal,HOXB4 [2],"10 upbm affinity estimate (log intensity, higher = more binding, comparable within an allelic series)"
GAATGAAC,binding signal,HOXB4 [1],"8.91 upbm affinity estimate (log intensity, higher = more binding, comparable within an allelic series)"
same,binding signal,HOXB4 [2],"8.78 upbm affinity estimate (log intensity, higher = more binding, comparable within an allelic series)"
CTGGCGAC,binding signal,HOXB4 [1],"7.56 upbm affinity estimate (log intensity, higher = more binding, comparable within an allelic series)"
same,binding signal,HOXB4 [2],"7.45 upbm affinity estimate (log intensity, higher = more binding, comparable within an allelic series)"
AGACCTAG,binding signal,HOXB4 [1],"7.5 upbm affinity estimate (log intensity, higher = more binding, comparable within an allelic series)"
same,binding signal,HOXB4 [2],"7.5 upbm affinity estimate (log intensity, higher = more binding, comparable within an allelic series)"
AAAATTAC,binding signal,HOXB4 [1],"11.3 upbm affinity estimate (log intensity, higher = more binding, comparable within an allelic series)"
same,binding signal,HOXB4 [2],"11.7 upbm affinity estimate (log intensity, higher = more binding, comparable within an allelic series)"
TCATTGGA,binding signal,HOXB4 [1],"10.1 upbm affinity estimate (log intensity, higher = more binding, comparable within an allelic series)"
same,binding signal,HOXB4 [2],"9.83 upbm affinity estimate (log intensity, higher = more binding, comparable within an allelic series)"
ACAACGAT,binding signal,HOXB4 [1],"9.88 upbm affinity estimate (log intensity, higher = more binding, comparable within an allelic series)"
same,binding signal,HOXB4 [2],"9.27 upbm affinity estimate (log intensity, higher = more binding, comparable within an allelic series)"
AATGGTCA,binding signal,HOXB4 [1],"10.4 upbm affinity estimate (log intensity, higher = more binding, comparable within an allelic series)"
same,binding signal,HOXB4 [2],"10.5 upbm affinity estimate (log intensity, higher = more binding, comparable within an allelic series)"
AGCCGCGG,binding signal,HOXB4 [1],"7.58 upbm affinity estimate (log intensity, higher = more binding, comparable within an allelic series)"
same,binding signal,HOXB4 [2],"7.46 upbm affinity estimate (log intensity, higher = more binding, comparable within an allelic series)"
AAACGAGT,binding signal,HOXB4 [1],"9.6 upbm affinity estimate (log intensity, higher = more binding, comparable within an allelic series)"
same,binding signal,HOXB4 [2],"9.41 upbm affinity estimate (log intensity, higher = more binding, comparable within an allelic series)"
CTAGGCAG,binding signal,HOXB4 [1],"8.13 upbm affinity estimate (log intensity, higher = more binding, comparable within an allelic series)"
same,binding signal,HOXB4 [2],"7.88 upbm affinity estimate (log intensity, higher = more binding, comparable within an allelic series)"
CTCCCGGC,binding signal,HOXB4 [1],"7.38 upbm affinity estimate (log intensity, higher = more binding, comparable within an allelic series)"
same,binding signal,HOXB4 [2],"7.56 upbm affinity estimate (log intensity, higher = more binding, comparable within an allelic series)"
same,binding signal,ALX3 [3],"7.65 upbm affinity estimate (log intensity, higher = more binding, comparable within an allelic series)"
same,binding signal,HOXD13 [4],"9.46 upbm affinity estimate (log intensity, higher = more binding, comparable within an allelic series)"
same,binding signal,HOXD13 [5],"9.39 upbm affinity estimate (log intensity, higher = more binding, comparable within an allelic series)"
same,binding signal,ALX3 [6],"7.57 upbm affinity estimate (log intensity, higher = more binding, comparable within an allelic series)"
same,binding signal,ALX3 [7],"7.75 upbm affinity estimate (log intensity, higher = more binding, comparable within an allelic series)"
same,binding signal,HOXD13 [8],"9.4 upbm affinity estimate (log intensity, higher = more binding, comparable within an allelic series)"
same,binding signal,ALX3 [9],"7.74 upbm affinity estimate (log intensity, higher = more binding, comparable within an allelic series)"
same,binding signal,ALX3 [10],"7.67 upbm affinity estimate (log intensity, higher = more binding, comparable within an allelic series)"
AATCAAGG,binding signal,HOXB4 [1],"10.3 upbm affinity estimate (log intensity, higher = more binding, comparable within an allelic series)"
same,binding signal,HOXB4 [2],"10.5 upbm affinity estimate (log intensity, higher = more binding, comparable within an allelic series)"
CTACCGCC,binding signal,HOXB4 [1],"7.59 upbm affinity estimate (log intensity, higher = more binding, comparable within an allelic series)"
same,binding signal,HOXB4 [2],"7.48 upbm affinity estimate (log intensity, higher = more binding, comparable within an allelic series)"
CGAATCTC,binding signal,HOXB4 [1],"7.71 upbm affinity estimate (log intensity, higher = more binding, comparable within an allelic series)"
same,binding signal,HOXB4 [2],"7.74 upbm affinity estimate (log intensity, higher = more binding, comparable within an allelic series)"
ATGAGTTA,binding signal,HOXB4 [1],"10.4 upbm affinity estimate (log intensity, higher = more binding, comparable within an allelic series)"
same,binding signal,HOXB4 [2],"10.6 upbm affinity estimate (log intensity, higher = more binding, comparable within an allelic series)"
ACGCAATA,binding signal,HOXB4 [1],"9.72 upbm affinity estimate (log intensity, higher = more binding, comparable within an allelic series)"
same,binding signal,HOXB4 [2],"9.78 upbm affinity estimate (log intensity, higher = more binding, comparable within an allelic series)"
